# Assay results reported in the supplement of paper PMC8728848.
# The sample as a whole holds a higher share of the strongest signals than the screen did.
# B1: SBD-G4S3-Fc (protein)
# chain: MASIPSSASVQLDSYNYDGSTFSGKIYVKNIAYSKKVTVVYADGSDNWNNNGNIIAASFSGPISGSNYEYWTFSASVKGIKEFYIKYEVSGKTYYDNNNSANYQVSTGGGGSGGGGSGGGGSEFVPRDCGCKPCICTVPEVSSVFIFPPKPKDVLTITLTPKVTCVVVDISKDDPEVQFSWFVDDVEVHTAQTQPREEQFNSTFRSVSELPIMHQDWLNGKEFKCRVNSAAFPAPIEKTISKTKGRPKAPQVYTIPPPKEQMAKDKVSLTCMITDFFPEDITVEWQWNGQPAENYKNTQPIMDTDGSYFVYSKLNVQKSNWEAGNTFTCSVLHEGLHNHHTEKSLSHSPGAA
# What was measured:
# Experiment in all cases: glycan array binding signal (z-score within array); higher = stronger binding
# Conditions in all cases: glycan notation: IUPAC condensed, linker removed
# [1] = target: Gal(b1-4)GlcNAc(b1-3)Gal(b1-4)GlcNAc(b1-2)Man(a1-3)[Gal(b1-4)GlcNAc(b1-3)Gal(b1-4)GlcNAc(b1-2)Man(a1-6)]Man(b1-4)GlcNAc(b1-4)GlcNAc
# Summary of the method: (§1)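 Glycan array data came from 3228 arrays in the Consortium for Functional Glycomics database, and only arrays with an available protein sequence were kept. Glycan names were put into IUPAC-condensed notation, and columns mapping to the same glycan were averaged. The binding signal is a within-array Z-score, averaged across arrays of one protein sequence run at different concentrations or buffers and across linkers. A negative Z-score can be read as non-binding.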
# [2] = target: Gal(b1-4)GlcNAc(b1-3)Gal(b1-4)GlcNAc(b1-2)[Gal(b1-4)GlcNAc(b1-3)Gal(b1-4)GlcNAc(b1-6)]Man(a1-6)[Gal(b1-4)GlcNAc(b1-3)Gal(b1-4)GlcNAc(b1-2)Man(a1-3)]Man(b1-4)GlcNAc(b1-4)[Fuc(a1-6)]GlcNAc
# Summary of the method: as §1
# [3] = target: Gal(b1-4)GlcNAc(b1-3)Gal(b1-4)GlcNAc(b1-3)Gal(b1-4)GlcNAc(b1-3)Gal(b1-4)GlcNAc(b1-3)Gal(b1-4)GlcNAc(b1-2)Man(a1-3)[Gal(b1-4)GlcNAc(b1-3)Gal(b1-4)GlcNAc(b1-3)Gal(b1-4)GlcNAc(b1-3)Gal(b1-4)GlcNAc(b1-3)Gal(b1-4)GlcNAc(b1-2)Man(a1-6)]Man(b1-4)GlcNAc(b1-4)GlcNAc
# Summary of the method: as §1
# [4] = target: Gal(b1-4)GlcNAc(b1-3)[Gal(b1-4)GlcNAc(b1-6)]Gal(b1-4)GlcNAc
# Summary of the method: as §1
# Gal(b1-6)Gal = target: Gal(b1-6)Gal
# Summary of the method: as §1
# Gal6P(b1-4)GlcNAc = target: Gal6P(b1-4)GlcNAc
# Summary of the method: as §1
# Gal6S(b1-4)Glc = target: Gal6S(b1-4)Glc
# Summary of the method: as §1
# Gal6S(b1-4)Glc6S = target: Gal6S(b1-4)Glc6S
# Summary of the method: as §1
# [5] = target: GalNAc(b1-3)Gal(a1-6)Gal(b1-4)Glc
# Summary of the method: as §1
# [6] = target: GalNAc(b1-4)GlcNAc(b1-2)Man(a1-3)[GalNAc(b1-4)GlcNAc(b1-2)Man(a1-6)]Man(b1-4)GlcNAc(b1-4)GlcNAc
# Summary of the method: as §1
# GalNAc(b1-4)GlcNAc6S = target: GalNAc(b1-4)GlcNAc6S
# Summary of the method: as §1
# [7] = target: Glc(a1-4)Glc(a1-4)Glc(a1-4)Glc
# Summary of the method: as §1
# Glc(b1-6)Glc = target: Glc(b1-6)Glc
# Summary of the method: as §1
# [8] = target: GlcNAc(a1-4)Gal(b1-4)GlcNAc(b1-3)Gal(b1-4)GlcNAc
# Summary of the method: as §1
# [9] = target: GlcNAc(b1-2)[GlcNAc(b1-6)]Man(a1-6)[GlcNAc(b1-2)Man(a1-3)]Man(b1-4)GlcNAc(b1-4)GlcNAc
# Summary of the method: as §1
# [10] = target: GlcNAc(b1-3)Gal(b1-4)GlcNAc(b1-3)Gal(b1-4)GlcNAc(b1-2)Man(a1-3)[GlcNAc(b1-3)Gal(b1-4)GlcNAc(b1-3)Gal(b1-4)GlcNAc(b1-2)Man(a1-6)]Man(b1-4)GlcNAc(b1-4)GlcNAc
# Summary of the method: as §1
# [11] = target: GlcNAc(b1-3)Gal(b1-4)GlcNAc(b1-3)Gal(b1-4)GlcNAc(b1-2)Man(a1-3)[GlcNAc(b1-3)Gal(b1-4)GlcNAc(b1-3)Gal(b1-4)GlcNAc(b1-2)Man(a1-6)]Man(b1-4)GlcNAc(b1-4)[Fuc(a1-6)]GlcNAc
# Summary of the method: as §1
# [12] = target: GlcNAc(b1-3)Gal(b1-4)GlcNAc(b1-3)Gal(b1-4)GlcNAc(b1-3)Gal(b1-4)GlcNAc(b1-2)Man(a1-3)[GlcNAc(b1-3)Gal(b1-4)GlcNAc(b1-3)Gal(b1-4)GlcNAc(b1-3)Gal(b1-4)GlcNAc(b1-2)Man(a1-6)]Man(b1-4)GlcNAc(b1-4)[Fuc(a1-6)]GlcNAc
# Summary of the method: as §1
# [13] = target: GlcNAc(b1-4)Gal(b1-4)GlcNAc
# Summary of the method: as §1
# [14] = target: GlcNAc(b1-4)GlcNAc(b1-4)GlcNAc(b1-4)GlcNAc(b1-4)GlcNAc(b1-4)GlcNAc
# Summary of the method: as §1
# [15] = target: GlcNAc(b1-4)[GlcNAc(b1-6)]GalNAc
# Summary of the method: as §1
# Man(a1-2)Man(a1-3)Man = target: Man(a1-2)Man(a1-3)Man
# Summary of the method: as §1
# [16] = target: Man(a1-2)Man(a1-3)[Man(a1-2)Man(a1-6)]Man(a1-6)[Man(a1-2)Man(a1-2)Man(a1-3)]Man(b1-4)GlcNAc(b1-4)GlcNAc
# Summary of the method: as §1
# Man(a1-6)Man = target: Man(a1-6)Man
# Summary of the method: as §1
# Man(b1-4)GlcNAc = target: Man(b1-4)GlcNAc
# Summary of the method: as §1
# [17] = target: Neu5Ac(a2-3)Gal(b1-3)[GlcNAc(b1-6)]GalNAc
# Summary of the method: as §1
# [18] = target: Neu5Ac(a2-3)Gal(b1-4)[Fuc(a1-3)]GlcNAc(b1-6)[Neu5Ac(a2-3)Gal(b1-3)]GalNAc
# Summary of the method: as §1
# Neu5Ac(a2-6)Gal = target: Neu5Ac(a2-6)Gal
# Summary of the method: as §1
# [19] = target: Neu5Ac(a2-6)Gal(b1-3)GlcNAc(b1-3)[Gal(b1-4)GlcNAc(b1-6)]Gal(b1-4)Glc
# Summary of the method: as §1
# [20] = target: Neu5Ac(a2-6)Gal(b1-4)GlcNAc(b1-3)Gal(b1-4)GlcNAc(b1-3)Gal(b1-4)GlcNAc
# Summary of the method: as §1
# [21] = target: Neu5Ac(a2-6)Gal(b1-4)GlcNAc(b1-3)Gal(b1-4)GlcNAc(b1-3)Gal(b1-4)GlcNAc(b1-2)Man(a1-3)[Neu5Ac(a2-6)Gal(b1-4)GlcNAc(b1-3)Gal(b1-4)GlcNAc(b1-3)Gal(b1-4)GlcNAc(b1-2)Man(a1-6)]GalNAc
# Summary of the method: as §1
# [22] = target: Neu5Ac(a2-8)Neu5Ac(a2-8)Neu5Ac(a2-8)Neu5Ac(a2-3)[GalNAc(b1-4)]Gal(b1-4)Glc
# Summary of the method: as §1
# [23] = target: Neu5Ac(a2-8)Neu5Gc(a2-3)Gal(b1-4)GlcNAc
# Summary of the method: as §1
# Neu5Ac(b2-6)GalNAc = target: Neu5Ac(b2-6)GalNAc
# Summary of the method: as §1
# [24] = target: Neu5Ac9Ac(a2-3)Gal(b1-3)GlcNAc
# Summary of the method: as §1
# [25] = target: Neu5Ac9Ac(a2-6)Gal(b1-4)GlcNAc
# Summary of the method: as §1
# [26] = target: Neu5Gc(a2-3)Gal(b1-3)GlcNAc
# Summary of the method: as §1
binder,measurement,setting,value
B1,glycan array binding signal (z-score),[1],8.04
same,glycan array binding signal (z-score),[2],0.249
same,glycan array binding signal (z-score),[3],1.16
same,glycan array binding signal (z-score),[4],-0.023
same,glycan array binding signal (z-score),Gal(b1-6)Gal,-0.372
same,glycan array binding signal (z-score),Gal6P(b1-4)GlcNAc,-0.45
same,glycan array binding signal (z-score),Gal6S(b1-4)Glc,0.105
same,glycan array binding signal (z-score),Gal6S(b1-4)Glc6S,0.402
same,glycan array binding signal (z-score),[5],-0.468
same,glycan array binding signal (z-score),[6],-0.087
same,glycan array binding signal (z-score),GalNAc(b1-4)GlcNAc6S,-0.208
same,glycan array binding signal (z-score),[7],12.1
same,glycan array binding signal (z-score),Glc(b1-6)Glc,0.309
same,glycan array binding signal (z-score),[8],-0.415
same,glycan array binding signal (z-score),[9],-0.075
same,glycan array binding signal (z-score),[10],3.18
same,glycan array binding signal (z-score),[11],1.28
same,glycan array binding signal (z-score),[12],1.91
same,glycan array binding signal (z-score),[13],-0.117
same,glycan array binding signal (z-score),[14],-0.372
same,glycan array binding signal (z-score),[15],0.069
same,glycan array binding signal (z-score),Man(a1-2)Man(a1-3)Man,-0.16
same,glycan array binding signal (z-score),[16],-0.404
same,glycan array binding signal (z-score),Man(a1-6)Man,-0.195
same,glycan array binding signal (z-score),Man(b1-4)GlcNAc,-0.231
same,glycan array binding signal (z-score),[17],-0.317
same,glycan array binding signal (z-score),[18],-0.117
same,glycan array binding signal (z-score),Neu5Ac(a2-6)Gal,-0.041
same,glycan array binding signal (z-score),[19],-0.05
same,glycan array binding signal (z-score),[20],0.075
same,glycan array binding signal (z-score),[21],1.23
same,glycan array binding signal (z-score),[22],-0.006
same,glycan array binding signal (z-score),[23],7.21
same,glycan array binding signal (z-score),Neu5Ac(b2-6)GalNAc,-0.513
same,glycan array binding signal (z-score),[24],0.058
same,glycan array binding signal (z-score),[25],0.039
same,glycan array binding signal (z-score),[26],-0.167
